Experimental data reported in the supplement of paper PMC6555819.

Columns and labels:
Experiment in all cases: PBM binding z-score (relative to random genomic background probes); higher = stronger binding; sequences stand for … in GC…GCGATTGACAGCGTAGAATGAAGG
[1] = system: RARb homodimer (NR concentration 270 nM)
Procedure, shortened: (§1)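 Scanned fluorescence from custom Agilent 4×180K protein-binding microarrays was regression-normalized. Binding z-scores use random background probes as reference. Ligand-free nuclear receptor dimers were incubated on the arrays for 1 h and detected with antibodies against each partner (one per run).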

[2] = system: RARg:RXRa (NR concentration 270 nM, RXRa partner concentration 90 nM)
Procedure, shortened: as §1

[3] = system: RARg homodimer (NR concentration 270 nM)
Procedure, shortened: as §1

[4] = system: RXRa DBDmut IVT, anti-RXR (DBD mutation: RXRa K156A/R161A, NR concentration 90 nM)
Procedure, shortened: as §1

[5] = system: RXRa homodimer (NR concentration 180 nM)
Procedure, shortened: as §1

[6] = system: THRa:RXRa (NR concentration 90 nM, RXRa partner concentration 90 nM)
Procedure, shortened: as §1

[7] = system: THRa homodimer (NR concentration 90 nM)
Procedure, shortened: as §1

[8] = system: VDR homodimer (NR concentration 270 nM)
Procedure, shortened: as §1

| Sequence | PBM binding z-score [1] | PBM binding z-score [2] | PBM binding z-score [3] | PBM binding z-score [4] | PBM binding z-score [5] | PBM binding z-score [6] | PBM binding z-score [7] | PBM binding z-score [8] |
| --- | --- | --- | --- | --- | --- | --- | --- | --- |
| ATGTCTAGGTAAAAGTTCAGTGAATCCCGAGGAT | 2.32 | 1.91 | 1.91 | 0.508 | 1.57 | 1.11 | 0.0268 | 0.949 |
| ACTATTAGTTGAGACGAGGCCAACCGATAGGTTG | 0.728 | 0.273 | 0.272 | 0.0149 | 0.182 | 2.57 | 0.433 | 0.394 |
| CAAACTAGGTCACAGAGGTCAAAGCCCGTGCGTA | 5.57 | 7.25 | 7.63 | 3.22 | 7.75 | 4.82 | 2.99 | 6.06 |
| ACGTACGGGTCAACGAGGTTATAGCACGCGTATA | 3.58 | 5.69 | 5.07 | 2.07 | 6.3 | 4 | 0.75 | 3.93 |
| TCGAGTAGGTTACCATTGGGGCATTCAGCTTTCT | 0.675 | 0.565 | 0.217 | 0.45 | 0.293 | 0.633 | -0.238 | -0.46 |
| ACTAGCAGGCCAAGTTTGGGTCACTGAAACAAAG | 2.33 | 2.54 | 2.01 | -0.119 | 0.982 | 2.71 | 1.29 | 0.416 |
| ATCTCTATGTAACCAAGTTCAGTGAATGCCGAAC | 1.28 | 0.518 | 0.659 | 0.924 | 0.314 | 0.659 | 0.156 | 2.31 |
| CGTCCAAGGTCACTGCTAGGTCAGTGAAAGCATT | 4.78 | 7.45 | 7.04 | 3.66 | 5.2 | 4.48 | 3.39 | 3 |
| CCGACTGGGGCAAAGGGTACCATACTCAGTACGA | 0.849 | 0.946 | 0.506 | -0.546 | 0.731 | 0.31 | -0.963 | 0.0229 |
| GGAACGAGGGCAAAGTTGATAGCATCTGTCGACG | 1.33 | 2.18 | 1.82 | 2.76 | 2.22 | 1.25 | -0.111 | 1.21 |
| CCGACTGGGGCATAAAGGTTACCATACCATCCGG | 2.16 | 1.92 | 1.79 | -0.788 | 1.63 | 1.19 | -0.376 | 0.423 |
| GCTGTTAGTTGAAAGGGCAACCGAATGATTCTCG | 2.03 | 1.49 | 1.43 | 0.773 | 1.23 | 0.729 | -0.379 | -0.0381 |
| CCTACTGGGCCACGAAAGGTCATTGGTTCAGTGA | 4.95 | 4.88 | 4.56 | 0.546 | 5.25 | 3.8 | 1.18 | 3.08 |
| CGTCCAAGGTCTGCAGGTCAGTGAAAGCGACGTG | 2.06 | 1.26 | 1.8 | 0.0779 | 0.794 | 1.12 | -0.0329 | -0.462 |
| GCTATTAGTTGGAAGGGCAACCGAATGATTCTCG | 0.941 | 0.317 | 0.522 | 0.581 | 0.0792 | -0.126 | -0.242 | -0.28 |
| GGAACGAGGGCGTTCGAGTTGATAGCATGGCGAT | -0.589 | 0.0515 | 0.202 | 2.26 | -0.0265 | 2.16 | -1.11 | 2.02 |
| AGAATGAGGTTACCAAAGATTAGGGAAACGCTTG | 0.628 | 1.99 | 1.59 | 0.929 | 2.53 | 2.69 | 0.581 | 0.29 |
| GCAGGCAGGTGAAACGCAGGTAACTCAGGGTGGC | -0.0937 | 0.946 | 0.484 | -0.721 | 0.329 | 1.58 | -0.371 | -0.723 |
| CCTGCTAGGTCATGGTCAGCTATTCTACAGTATG | 3.14 | 3.88 | 4.48 | 2.05 | 2.65 | 2.93 | 1.28 | 0.248 |

| Sequence | PBM binding z-score [1] | PBM binding z-score [2] | PBM binding z-score [3] | PBM binding z-score [4] | PBM binding z-score [5] | PBM binding z-score [6] | PBM binding z-score [7] | PBM binding z-score [8] |
| --- | --- | --- | --- | --- | --- | --- | --- | --- |
| ATCTCTAGGTAAAGTCCAGTGAAAGATCGATAGA | 0.254 | 0.207 | 0.536 | 0.396 | -0.0378 | 0.245 | 0.0822 | 0.0331 |
| CGTCAAAGTTCAAGGTAACGTCACAGAAAGCAGC | 4.13 | 5.4 | 6.15 | 4.55 | 4.78 | 3.12 | 1.48 | 3.12 |
| CTACCAAGGTGAACCAGGTCGTTGATTACTATTC | 1.75 | 1.44 | 1.26 | 0.903 | 1.76 | 3.09 | 1.85 | 1.28 |
| TCTATAAGTTGAAGGGCAACCGACGAGTCCGTTT | 1.49 | 0.829 | 1.07 | 1.59 | 1.01 | 0.466 | 0.137 | 1.57 |
| CCTGCTAGGTCAATGGTCAGCTGAAGCAGCTCGC | 3.18 | 3.7 | 4.37 | 1.85 | 2.2 | 2.36 | 0.335 | 0.0523 |
| CATACAGGGTCAGCAAGGCCAGAGTAGGGACGGC | 3.4 | 4.63 | 5.18 | 1.92 | 4.64 | 3.29 | 1.03 | 2.08 |
| GCTCGTTGGTCAGTAAAAGGTCACACACCGGTCG | 5.31 | 5.69 | 5.36 | 0.666 | 5.85 | 3.91 | 2.35 | 2.44 |
| TCTGCTAGGTCAGTTGGTCAGCTACCGAGCTGCC | 2.77 | 2.45 | 3.07 | 0.34 | 0.83 | 1.22 | -0.00528 | -0.907 |
| CCTACTGGGCCATCAGGTCATTGAAATCAACGTT | 2.46 | 1.85 | 2.14 | 0.155 | 1.18 | 3.07 | 2.88 | 1.02 |
| ACTCGGAGGACAAAGGTCAGAGCAACGCCAGTGA | 4.24 | 6.11 | 5.43 | 1.26 | 5.09 | 3.55 | 0.599 | 1.14 |
| CCGACTGGGACAAAGGTTACCATACTCAGTACGA | 1.88 | 2.42 | 1.43 | 0.478 | 2.21 | 1.75 | 0.208 | -0.0207 |
| TCTAGCAGCCCAGAGGGTCACTCAAGAGGTACGG | 2.38 | 2.16 | 1.8 | -0.186 | 2.23 | 1.63 | -0.455 | 0.294 |
| AGAACGAGGGCACGCTGAGTTTATAGCAGAGTAG | 1.45 | 2.31 | 2.32 | 2.18 | 1.5 | 2.15 | -0.111 | 4.06 |
| CCTACTGTGCCAAGGTCATTGATCAGTCAAAGCA | 3.73 | 3.88 | 3.24 | 2.18 | 3.4 | 3.68 | 3.43 | 3.63 |
| GGAAGGAGGGCAAAGTTGATAGCATCTGTCGACG | 1.91 | 2.07 | 1.55 | 1.37 | 1.89 | 1.04 | 0.664 | 1.44 |
| CCAGACAGGCGAAAGGTAACTCAGTCTGGTACGC | -0.261 | 0.0389 | -0.491 | -0.267 | 0.25 | -0.18 | -0.896 | -0.57 |
| ACTATTAGTTAAGACGAGGGCAACCGATAGGTTG | 1.34 | 0.59 | 0.902 | 0.459 | 0.55 | 1.85 | 0.204 | 0.991 |
| CCGAGAAGGTTATGGGGCATTCAGGCAACGGTGA | 1.61 | 1.84 | 1.38 | 0.364 | 2.23 | 1.3 | 0.0713 | 0.22 |
| TCATACAGGTAAATGCTAGGTGAAAGTCCGATCT | 0.654 | 0.462 | 0.278 | 1.48 | 0.593 | 1.47 | 0.878 | 0.146 |

| Sequence | PBM binding z-score [1] | PBM binding z-score [2] | PBM binding z-score [3] | PBM binding z-score [4] | PBM binding z-score [5] | PBM binding z-score [6] | PBM binding z-score [7] | PBM binding z-score [8] |
| --- | --- | --- | --- | --- | --- | --- | --- | --- |
| CCTAGTTGGTCTAGGTCACACACGCTATAGGTAC | 3 | 2.36 | 2.69 | 0.925 | 1.88 | 2.99 | 2.78 | 1.78 |
| TCTTGTAGATCAAGCAGGTTAAGCAAGCCTGAGT | 0.0597 | -0.0759 | -0.399 | 0.344 | 0.228 | 0.275 | -0.299 | -0.175 |
| GGAACGAGGGCACGTTGATAGCAGAGTTTGATGG | 1.27 | 1.53 | 2 | 2 | 0.885 | 1.41 | 0.0368 | 1.03 |
| AGAATGAGGGCAATGAGTTGATAGCACGGGTGGC | 1.18 | 1.31 | 1.47 | 2.27 | 0.95 | 1.59 | 0.363 | 3.47 |
| ACTCGGAGGACTAAGGTCAGAGCTACGCCAGTGA | 3.15 | 2.89 | 2.54 | 0.168 | 2.34 | 3.35 | 2.6 | 0.805 |
| CAAACTAGGTCCAGGTCAAAGTCGGTTTGTGCCA | 3.03 | 2.6 | 2.27 | 1.62 | 2.37 | 3.31 | 2.79 | 2.49 |
| TCGAGTAGCTTAGTCGGGGCATTCAGCCAACATA | -0.405 | -0.536 | -1.05 | -0.135 | -0.559 | -0.289 | -0.688 | -0.534 |
| CCTGCTAGGTCATGGTCCGCTAATCTACAGTATG | 2.55 | 3.73 | 4.05 | 1.74 | 2.66 | 2.86 | 1.1 | 0.414 |
| TAGCCTAGGTCATGCGGGCCACTATAGTGTCGGC | 2.97 | 4.13 | 4.41 | 0.662 | 3.23 | 3.15 | 0.932 | 1.08 |
| ATACCAAGGTGATCGTGAGGTCGTAGATACTAAC | 1.56 | 2.26 | 1.03 | -0.0325 | 1.76 | 3.54 | 2.52 | 1.86 |
| ATATGTAGGTTATCGCGTCATTCAGTTTGCGCAT | 0.515 | 0.647 | 0.634 | 0.806 | 1.03 | 0.388 | 0.235 | 0.254 |
| TCGTATAGGTAAATGCTAGGTGAAAGTCCGATCT | 0.475 | 0.402 | 0.0931 | 1.07 | 0.407 | 1.48 | 0.325 | -0.0661 |
| GCTCGGAGGATAAGGTCAGAGCTTTGTCCGTAGA | 3.31 | 2.92 | 3.06 | 0.342 | 2.71 | 3.33 | 2.82 | 0.184 |
| TCAGACAGATGAAGGTAACTCAGGTACGCAGTCG | -0.403 | 0.326 | 0.197 | 1.34 | 0.965 | 1.03 | -0.261 | 0.0374 |
| ATCTCTAGGTAAAGAAAGTTCAGTGAATGCAAAT | 2.33 | 1.43 | 1.59 | 0.781 | 0.876 | 1.22 | 0.318 | 1.71 |
| CCTAGTTGGTCAGGAGGACACACACCGGATATGA | 1.58 | 1.2 | 1.73 | -0.252 | 0.276 | 1.28 | 1.43 | 0.975 |
| CCTTGTTGGTCAGGAGGTCACACACCGGATATGA | 4.42 | 4.76 | 4.32 | 0.608 | 4.89 | 3.33 | 2.47 | 2.17 |
| AATAGTTGGTCAGCTGAGGTCACACACAATTCGG | 4.34 | 4.25 | 4.37 | 1.48 | 4.26 | 4.94 | 5.21 | 3.62 |
